According to PubChem BioAssay (NCATS):
Records with an inconclusive call do not appear. Values without a mark were called inactive. Activity calls are given as the source filed them. The call rests on the fitted dose curve; in most records, active means well fitted curve in the direction sought with a large enough effect; inconclusive means small, poorly fitted or top-dose-only effect, or another doubt; inactive means no such curve, though single readings can be large or run the other way.

experiment: qHTS Assay for Identifying Gametocytocidal Compounds (AID 743244);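 on max response: actives lower the fluorescent signal which means gametocytes are killed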; conditions: P. falciparum 3D7 stage III-V gametocytes, alamarBlue, 72 h; max response: active compounds read low
Outline: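 3D7 gametocytes, stages III–V, 20,000/well; cpd 72 h, 37 °C/5% CO2; + alamarBlue 24 h; fluor. Ex 525/Em 598.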
On the % scale 0 is the no-effect control and ±100 the full control effect; potency means the concentration at half of the fitted maximal effect.

Row | SMILES | max response [%] | Potency
1 | CC(N)C12CC3CC(CC(C3)C1)C2 (stereo not given) | 26.1 | –
2 | CC1=CC(=O)c2ccccc2C1=O | – | 12.6 µM (active)
3 | CC(C(=O)O)c1ccc2c(c1)CC(=O)c1ccccc1S2 (stereo not given) | 43 | –
4 | COc1c(N2CCNC(C)C2)c(F)cc2c(=O)c(C(=O)O)cn(C3CC3)c12 (stereo not given) | -5.93 | –
5 | COC(c1ccccc1)(c1ccccc1)[C@H](Oc1nc(C)cc(C)n1)C(=O)O | 8.54 | –
6 | Nc1nc(N)nc(-c2cc(Cl)ccc2Cl)n1 | 11.2 | –
7 | NC(=O)c1cccnc1 | 0.464 | –
8 | CCCc1nc(C)c2c(=O)[nH]c(-c3cc(S(=O)(=O)N4CCN(CC)CC4)ccc3OCC)nn12 | 1.11 | –
9 | COc1ccc(-c2ccc3cc(C(=O)O)ccc3c2)cc1C12CC3CC(CC(C3)C1)C2 | 23.8 | –
10 | COc1ccccc1OCC(O)COC(N)=O (stereo not given) | -1.63 | –
11 | COCCCOc1cc(C[C@@H](C[C@H](N)[C@@H](O)C[C@H](C(=O)NCC(C)(C)C(N)=O)C(C)C)C(C)C)ccc1OC | 13.7 | –
12 | CCCc1cc(C(N)=S)ccn1 | 4.17 | –
13 | Nc1[nH]c(=O)ncc1F | -2.11 | –
14 | CCOC(=O)c1ccc(C#Cc2ccc3c(c2)C(C)(C)CCS3)nc1 | 32 | –
15 | O=C(O)c1ccc(-n2nc(-c3ccccc3O)nc2-c2ccccc2O)cc1 | -16.4 | –
16 | CCn1cc(C(=O)O)c(=O)c2cc(F)c(N3CCN(C)CC3)cc21 | 4.94 | –
17 | Cn1c(=O)c2c(ncn2CC(O)CO)n(C)c1=O (stereo not given) | -1.9 | –
18 | NS(=O)(=O)c1cc2c(cc1Cl)NC(C(Cl)Cl)NS2(=O)=O (stereo not given) | 6.12 | –

Row | SMILES | max response [%] | Potency
19 | CC(=O)[C@H]1CC[C@H]2[C@@H]3CC=C4C[C@@H](O)CC[C@]4(C)[C@H]3CC[C@]12C | 11.7 | –
20 | CN1CCN(c2c(F)cc3c(=O)c(C(=O)O)cn(CCF)c3c2F)CC1 | 1.63 | –
21 | COc1ccc2c(c1)c(CC(=O)OCC(=O)O)c(C)n2C(=O)c1ccc(Cl)cc1 | -13.1 | –
22 | O=c1cc(O)c(Cl)c[nH]1 | 10.3 | –
23 | O=C(O)c1cn(C2CC2)c2cc(N3CCNCC3)c(F)cc2c1=O | 4.49 | –
24 | COC(=O)Nc1nc2ccc(S(=O)c3ccccc3)cc2[nH]1 (stereo not given) | 20.6 | –
25 | CC(C)OC(=O)C(C(=O)OC(C)C)=C1SC=CS1 | 13.6 | –
26 | O=C(O)c1cccnc1 | 3.31 | –
27 | C#CCN[C@@H]1CCc2ccccc21 | -0.979 | –
28 | O=S(=O)(O)CCS | -4.29 | –
29 | CN1CCCC(n2nc(Cc3ccc(Cl)cc3)c3ccccc3c2=O)CC1 (stereo not given) | 32.9 | –
30 | CCOC(=O)c1ccc(OC(=O)CCCCCN=C(N)N)cc1 | -8.62 | –
31 | O[C@@H](CNC[C@H](O)[C@H]1CCc2cc(F)ccc2O1)[C@@H]1CCc2cc(F)ccc2O1 | – | 11.2 µM (active)
32 | COc1ccc(C(=O)CC(=O)c2ccc(C(C)(C)C)cc2)cc1 | 7.37 | –
33 | Cc1cccc(N(C)C(=S)Oc2ccc3ccccc3c2)c1 | 6.54 | –
34 | C[C@@H]1CN(c2c(F)c(N)c3c(=O)c(C(=O)O)cn(C4CC4)c3c2F)C[C@H](C)N1 | 13.9 | –
35 | CCC(C)(C)c1ccc(CC(C)CN2C[C@@H](C)O[C@@H](C)C2)cc1 (stereo not given in full) | 21.2 | –
